Reference: the supplement of paper PMC10681739

Experiments:
ETS1 [1] = target: T1, ETS1 (UniProt P14921); experiment: ETS1 binding intensity (PBM fluorescence), ETS1 alone (arbitrary fluorescence units); higher = stronger binding; details: ETS1 concentration 1 nM; RUNX1 concentration 0 nM
T1 sequence: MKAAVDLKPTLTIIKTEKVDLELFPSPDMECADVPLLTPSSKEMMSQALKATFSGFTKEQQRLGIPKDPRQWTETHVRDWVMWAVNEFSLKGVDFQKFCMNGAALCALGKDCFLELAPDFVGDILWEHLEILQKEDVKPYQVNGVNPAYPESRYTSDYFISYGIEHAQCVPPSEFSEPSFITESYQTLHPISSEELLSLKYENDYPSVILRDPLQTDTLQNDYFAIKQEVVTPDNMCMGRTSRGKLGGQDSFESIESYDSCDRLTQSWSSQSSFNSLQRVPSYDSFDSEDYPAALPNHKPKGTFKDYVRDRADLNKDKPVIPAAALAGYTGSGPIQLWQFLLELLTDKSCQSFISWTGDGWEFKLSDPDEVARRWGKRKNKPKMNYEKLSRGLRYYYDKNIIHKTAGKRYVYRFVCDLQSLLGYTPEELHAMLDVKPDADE

RUNX1 [2] = target: RUNX1 (UniProt Q01196); experiment: RUNX1 binding intensity (PBM fluorescence), RUNX1 alone (arbitrary fluorescence units); higher = stronger binding; details: RUNX1 concentration 2 nM; ETS1 concentration 0 nM
RUNX1, sequence (Q01196 whole entry): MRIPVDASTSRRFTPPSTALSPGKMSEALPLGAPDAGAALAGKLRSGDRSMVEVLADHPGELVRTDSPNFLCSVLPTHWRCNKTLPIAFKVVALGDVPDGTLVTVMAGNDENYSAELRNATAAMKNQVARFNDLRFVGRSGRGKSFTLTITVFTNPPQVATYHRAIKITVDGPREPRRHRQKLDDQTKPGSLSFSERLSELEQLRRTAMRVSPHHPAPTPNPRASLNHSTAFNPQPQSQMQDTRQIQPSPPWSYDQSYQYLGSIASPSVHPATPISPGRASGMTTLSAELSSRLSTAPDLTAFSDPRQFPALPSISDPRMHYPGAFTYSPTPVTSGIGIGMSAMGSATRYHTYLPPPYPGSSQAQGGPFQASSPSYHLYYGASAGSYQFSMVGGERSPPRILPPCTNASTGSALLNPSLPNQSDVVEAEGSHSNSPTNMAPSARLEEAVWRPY
Procedure: (§1)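 Cooperative gcPBM on 36-bp genomic probes with neighbouring ETS1 and RUNX1 sites. Recombinant human RUNX1 (2 nM) was incubated alone or with ETS1 (25 nM) and detected with anti-RUNX1 antibody plus Alexa488 secondary. Values are medians over 4 replicate spots; the RUNX1+ETS1 data were normalised to the RUNX1-only data. The probes sit in constant array flanks that are not printed.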

ETS1 [3] = target: T1, ETS1; experiment: ETS1 binding intensity (PBM fluorescence) in presence of RUNX1, normalised to ETS1-only experiment (arbitrary fluorescence units); higher = stronger binding; details: ETS1 concentration 1 nM; RUNX1 concentration 25 nM
RUNX1 [4] = target: RUNX1 (UniProt Q01196); experiment: RUNX1 binding intensity (PBM fluorescence) in presence of ETS1, normalised to RUNX1-only experiment (arbitrary fluorescence units); higher = stronger binding; details: RUNX1 concentration 2 nM; ETS1 concentration 25 nM
Procedure: as §1
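Wherever RUNX1 binding intensity (PBM fluorescence) in presence of ETS1, normalised to RUNX1-only experiment is given: Full-length recombinant human ETS1 or RUNX1 bound to double-stranded 36-bp genomic probes on microarrays, detected by protein-specific primary antibody and Alexa488 secondary, spot fluorescence as median of four replicate spots.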
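Wherever RUNX1 binding intensity (PBM fluorescence), RUNX1 alone is given: Full-length recombinant human RUNX1 bound to double-stranded 36-bp genomic probes on a high-density microarray, scored as Alexa488 fluorescence per spot via anti-RUNX1 antibody, median of four replicate spots.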

CCCTCATCTTCCTGCTTCAGGCAGCTGTGGTTTACC
ETS1 binding intensity (ETS1 [1]): 420
RUNX1 binding intensity (RUNX1 [2]): 1070
ETS1 binding intensity (ETS1 [3]): 1550
RUNX1 binding intensity (RUNX1 [4]): 1660

AGCACAAACCCAGGATGTGGTAAATGAAATGAAAAA
ETS1 binding intensity (ETS1 [1]): 1260
RUNX1 binding intensity (RUNX1 [2]): 858
ETS1 binding intensity (ETS1 [3]): 5210
RUNX1 binding intensity (RUNX1 [4]): 1460

ACTCCAGAGGAAGTGGCAAGACGAGCGCGGTAACGG
ETS1 binding intensity (ETS1 [1]): 1080
RUNX1 binding intensity (RUNX1 [2]): 728
ETS1 binding intensity (ETS1 [3]): 1560
RUNX1 binding intensity (RUNX1 [4]): 1330

TGGCAGCGGGTGCGGAAACCACAGGCCTCCAGGCTT
ETS1 binding intensity (ETS1 [1]): 701
RUNX1 binding intensity (RUNX1 [2]): 1480
ETS1 binding intensity (ETS1 [3]): 1520
RUNX1 binding intensity (RUNX1 [4]): 2470

TTGCTCCCGGAAGCCCCGCCCGACCGCGGCTCCTGA
ETS1 binding intensity (ETS1 [1]): 999
RUNX1 binding intensity (RUNX1 [2]): 865
ETS1 binding intensity (ETS1 [3]): 1970
RUNX1 binding intensity (RUNX1 [4]): 1210

GCGCGGCGCGACCGGACGCTGCGGGCGGGGAAGAGG
ETS1 binding intensity (ETS1 [1]): 3230
RUNX1 binding intensity (RUNX1 [2]): 734
ETS1 binding intensity (ETS1 [3]): 5990
RUNX1 binding intensity (RUNX1 [4]): 929

GGGCGCGACTTCCGGGGCGGCGGTTGCATCAGATTC
ETS1 binding intensity (ETS1 [1]): 1580
RUNX1 binding intensity (RUNX1 [2]): 774
ETS1 binding intensity (ETS1 [3]): 1780
RUNX1 binding intensity (RUNX1 [4]): 2100

AAACTACACCTCAGAGGATGTGGTTCCTTCTCTCAT
ETS1 binding intensity (ETS1 [1]): 1130
RUNX1 binding intensity (RUNX1 [2]): 854
ETS1 binding intensity (ETS1 [3]): 1730
RUNX1 binding intensity (RUNX1 [4]): 946

CTCCTCCCCCACTTCCTATTTTTACCGCAGTTGCAC
ETS1 binding intensity (ETS1 [1]): 752
RUNX1 binding intensity (RUNX1 [2]): 4960
ETS1 binding intensity (ETS1 [3]): 1340
RUNX1 binding intensity (RUNX1 [4]): 7610

GCCACATATTTCCTGTGACAACCCTGTGGTGTGGCT
ETS1 binding intensity (ETS1 [1]): 641
RUNX1 binding intensity (RUNX1 [2]): 848
ETS1 binding intensity (ETS1 [3]): 723
RUNX1 binding intensity (RUNX1 [4]): 1640

AGACAGGAGTTCAGGAAGCTGCGGTCTAGATTATGT
ETS1 binding intensity (ETS1 [1]): 754
RUNX1 binding intensity (RUNX1 [2]): 1210
ETS1 binding intensity (ETS1 [3]): 6250
RUNX1 binding intensity (RUNX1 [4]): 1710

GCGAAAGGAACTTCCTTTGCATGCGGTCAGAGTGCT
ETS1 binding intensity (ETS1 [1]): 477
RUNX1 binding intensity (RUNX1 [2]): 892
ETS1 binding intensity (ETS1 [3]): 2280
RUNX1 binding intensity (RUNX1 [4]): 2490

CGGGAACACCCACTTCCGCCACAGACCTGCTCAAAA
ETS1 binding intensity (ETS1 [1]): 1400
RUNX1 binding intensity (RUNX1 [2]): 1090
ETS1 binding intensity (ETS1 [3]): 1380
RUNX1 binding intensity (RUNX1 [4]): 3820

GTGGAAAGGAAATGTGTCATCTGTGGTTTGGTTTTA
ETS1 binding intensity (ETS1 [1]): 645
RUNX1 binding intensity (RUNX1 [2]): 1060
ETS1 binding intensity (ETS1 [3]): 2110
RUNX1 binding intensity (RUNX1 [4]): 1410

GGCGGCACTAGGCTTCCGCCTCACCGCAGTGGGGTT
ETS1 binding intensity (ETS1 [1]): 362
RUNX1 binding intensity (RUNX1 [2]): 855
ETS1 binding intensity (ETS1 [3]): 845
RUNX1 binding intensity (RUNX1 [4]): 1430

CCACGGCTGGCTTCCTGTGTGGTTGGCACGCCTTAC
ETS1 binding intensity (ETS1 [1]): 951
RUNX1 binding intensity (RUNX1 [2]): 772
ETS1 binding intensity (ETS1 [3]): 1210
RUNX1 binding intensity (RUNX1 [4]): 1620

GCACTTCCGGAGCCGGGCGTCTACAGACCGCGGCCA
ETS1 binding intensity (ETS1 [1]): 868
RUNX1 binding intensity (RUNX1 [2]): 804
ETS1 binding intensity (ETS1 [3]): 1050
RUNX1 binding intensity (RUNX1 [4]): 2190

AAATATAGTGCTAAAGGAAGTGGTTTTCATGCAACT
ETS1 binding intensity (ETS1 [1]): 2380
RUNX1 binding intensity (RUNX1 [2]): 670
ETS1 binding intensity (ETS1 [3]): 4140
RUNX1 binding intensity (RUNX1 [4]): 1080

GCAGCTCTGGCAGGATGCGGTTAAATATGTAGCCAC
ETS1 binding intensity (ETS1 [1]): 2030
RUNX1 binding intensity (RUNX1 [2]): 2690
ETS1 binding intensity (ETS1 [3]): 12800
RUNX1 binding intensity (RUNX1 [4]): 11300

ACCTCTCTCACTTCCTACCAGAGAACCACAGCCAAG
ETS1 binding intensity (ETS1 [1]): 538
RUNX1 binding intensity (RUNX1 [2]): 1490
ETS1 binding intensity (ETS1 [3]): 404
RUNX1 binding intensity (RUNX1 [4]): 2150

TGTGAACTGACAGGATGTGGTACAAGGCTTACAAAG
ETS1 binding intensity (ETS1 [1]): 4830
RUNX1 binding intensity (RUNX1 [2]): 730
ETS1 binding intensity (ETS1 [3]): 8820
RUNX1 binding intensity (RUNX1 [4]): 1780

GCTCGGAAATACCAATATTGGGCTGTGGTATTTGAA
ETS1 binding intensity (ETS1 [1]): 412
RUNX1 binding intensity (RUNX1 [2]): 911
ETS1 binding intensity (ETS1 [3]): 626
RUNX1 binding intensity (RUNX1 [4]): 953

CTGTCCCTAGCAGGATGTGGTTTGCACATTGCTGCT
ETS1 binding intensity (ETS1 [1]): 3220
RUNX1 binding intensity (RUNX1 [2]): 962
ETS1 binding intensity (ETS1 [3]): 12500
RUNX1 binding intensity (RUNX1 [4]): 4600

CCCCTCACTTCCCTCAACCCTTCCCACAAACTGGGA
ETS1 binding intensity (ETS1 [1]): 597
RUNX1 binding intensity (RUNX1 [2]): 1920
ETS1 binding intensity (ETS1 [3]): 571
RUNX1 binding intensity (RUNX1 [4]): 2350

CTGTCTGCTTCCCGTGGCCAGCCCTGACCGCGGCCC
ETS1 binding intensity (ETS1 [1]): 351
RUNX1 binding intensity (RUNX1 [2]): 1060
ETS1 binding intensity (ETS1 [3]): 621
RUNX1 binding intensity (RUNX1 [4]): 1430

CCAAGCACTTCCTGCTGTTAGCTTTGTGGGCTGAGT
ETS1 binding intensity (ETS1 [1]): 826
RUNX1 binding intensity (RUNX1 [2]): 860
ETS1 binding intensity (ETS1 [3]): 1020
RUNX1 binding intensity (RUNX1 [4]): 1600

CCCCTTCCCGTTCTCCGAAAGTGCGCGGGTTGGAGC
ETS1 binding intensity (ETS1 [1]): 489
RUNX1 binding intensity (RUNX1 [2]): 792
ETS1 binding intensity (ETS1 [3]): 361
RUNX1 binding intensity (RUNX1 [4]): 1230

GACTGGTTTCCTGGTTTTGATGTGGTTTAGAGAAAA
ETS1 binding intensity (ETS1 [1]): 504
RUNX1 binding intensity (RUNX1 [2]): 1080
ETS1 binding intensity (ETS1 [3]): 630
RUNX1 binding intensity (RUNX1 [4]): 2170

AAATGTGGCCGGATGCTCTGTGGGCGGGCGGCAGCT
ETS1 binding intensity (ETS1 [1]): 2890
RUNX1 binding intensity (RUNX1 [2]): 700
ETS1 binding intensity (ETS1 [3]): 3770
RUNX1 binding intensity (RUNX1 [4]): 1300

TGTATAACATCCTCATGTTCTGTGGGTGAGTTGAGC
ETS1 binding intensity (ETS1 [1]): 481
RUNX1 binding intensity (RUNX1 [2]): 824
ETS1 binding intensity (ETS1 [3]): 356
RUNX1 binding intensity (RUNX1 [4]): 871

TTTGCTGCAGAAGGATGTGGTTTATTCAGGTTTGAC
ETS1 binding intensity (ETS1 [1]): 676
RUNX1 binding intensity (RUNX1 [2]): 932
ETS1 binding intensity (ETS1 [3]): 3620
RUNX1 binding intensity (RUNX1 [4]): 1270

CAGCTTTCCGGCCTGCAGCACAGGCAATGTGGTTTT
ETS1 binding intensity (ETS1 [1]): 341
RUNX1 binding intensity (RUNX1 [2]): 1020
ETS1 binding intensity (ETS1 [3]): 554
RUNX1 binding intensity (RUNX1 [4]): 2150

GGCTGCGACTTCCGGACTGCTCCTGGCCGCAGGGGG
ETS1 binding intensity (ETS1 [1]): 2070
RUNX1 binding intensity (RUNX1 [2]): 813
ETS1 binding intensity (ETS1 [3]): 2500
RUNX1 binding intensity (RUNX1 [4]): 1370

GAGCCGGAAGTGAAGGAGGGCTTGTGGGAGATGGAG
ETS1 binding intensity (ETS1 [1]): 2710
RUNX1 binding intensity (RUNX1 [2]): 713
ETS1 binding intensity (ETS1 [3]): 3090
RUNX1 binding intensity (RUNX1 [4]): 1210

TGTCATCCCGGAAACTGATAACAAGACCGCGAGTCA
ETS1 binding intensity (ETS1 [1]): 1910
RUNX1 binding intensity (RUNX1 [2]): 807
ETS1 binding intensity (ETS1 [3]): 2530
RUNX1 binding intensity (RUNX1 [4]): 1450

GAGGCAGGCGGATGTCAGTGTGGTTAGAGCACAGTG
ETS1 binding intensity (ETS1 [1]): 1170
RUNX1 binding intensity (RUNX1 [2]): 782
ETS1 binding intensity (ETS1 [3]): 3310
RUNX1 binding intensity (RUNX1 [4]): 1960

CGGGGCTTCCGGCGCGCTGCCTTGTGGGCACGGTAG
ETS1 binding intensity (ETS1 [1]): 591
RUNX1 binding intensity (RUNX1 [2]): 711
ETS1 binding intensity (ETS1 [3]): 611
RUNX1 binding intensity (RUNX1 [4]): 1390

ATGGTGTAGAGAGGATGTGGGCTTTAAGGTCAGAGA
ETS1 binding intensity (ETS1 [1]): 1140
RUNX1 binding intensity (RUNX1 [2]): 706
ETS1 binding intensity (ETS1 [3]): 1690
RUNX1 binding intensity (RUNX1 [4]): 1000

AACCTGCAGACTTCCTGCCATGTGACCACAGGGTCT
ETS1 binding intensity (ETS1 [1]): 901
RUNX1 binding intensity (RUNX1 [2]): 915
ETS1 binding intensity (ETS1 [3]): 3140
RUNX1 binding intensity (RUNX1 [4]): 2160

CTAGCAGGAAACAGACAGACCCAGCCACAGAATCTC
ETS1 binding intensity (ETS1 [1]): 470
RUNX1 binding intensity (RUNX1 [2]): 919
ETS1 binding intensity (ETS1 [3]): 519
RUNX1 binding intensity (RUNX1 [4]): 884

GGCTGCAGGAAGTGGGAAGGTGTGGCTTTGAGTCTC
ETS1 binding intensity (ETS1 [1]): 1830
RUNX1 binding intensity (RUNX1 [2]): 755
ETS1 binding intensity (ETS1 [3]): 2460
RUNX1 binding intensity (RUNX1 [4]): 1820

GACAAAGAGGAAGTCCCCAAAAACCACAATAACAGT
ETS1 binding intensity (ETS1 [1]): 910
RUNX1 binding intensity (RUNX1 [2]): 1570
ETS1 binding intensity (ETS1 [3]): 4080
RUNX1 binding intensity (RUNX1 [4]): 3900
